Viability and inhibition data for 40 compounds are collected here from PubChem BioAssay.

Calls of active or inactive are those of the source. Cut-off read from the data, not from the text of the source: active = inhibition above about 31%; inactive = the rest.

The first experiment in a line: MRP1 drug-resistance reversers in H69AR cells – cell-based, doxorubicin co-treatment, pilot screen (AID 601). As to conditions: H69AR cells, CellTiter-Glo, 72 h; compound alone cytotoxicity; at 10 µM. (In general: ATP-based viability assays read luminescence as a measure of living cells.)
A word on the viability: it is a read-out of living cells in per cent, often relative to untreated cells. Turning to `O=c1cc(-c2ccc(Cl)cc2)[nH][nH]1`, the viability was 91.6%.

In the case of `Cc1nc(N)c(C#N)c(-c2cccnc2)c1C`, the viability worked out at 102%.

Consider `CCOC(=O)c1c(NC(=O)OC)sc(C(=O)N(C)C)c1C`, for which the viability is 108%.

Regarding `O=C(NCCO)c1scc2c1OCCO2`, the viability is 93.6%.

Take `c1ccc2c(c1)Cn1c-2nc2ccccc21`: the viability was determined as 78.4%.

On to `CCOC(=O)C1=C(C)Nc2ncnn2C1c1ccccc1F` (stereo unspecified), for which the viability came out at 95.6%.

Take `Cc1nc2ccc(NC(=O)N3CCOCC3)cc2s1`: the viability was found to be 89.8%.

As to `Nc1nnnn1/N=C/c1ccccc1OCc1ccccc1`, the viability turned out to be 95.3%.

On to `COc1cccc(-c2noc(-c3cccs3)n2)c1`, for which the viability was determined as 81.5%.

`CC1CCN(S(=O)(=O)c2ccc(S(=O)(=O)NCC(=O)C(C)(C)C)cc2)CC1`: the viability is 91.8%.

Consider `OCCN1CCN(CC(O)COc2ccc3ccccc3c2)CC1` (stereo unspecified), for which the viability was 102%.

For the compound `O=C(NCc1cccnc1)c1ccccc1Br`, the viability amounted to 95.1%.

Turning to `C=CCNC(=O)c1cccc(Br)c1`, the viability came out at 92%.

Regarding `CC(c1nnc(SCC(=O)Nc2sccc2C#N)n1-c1ccc(Cl)cc1)N(C)C` (stereo unspecified), the viability is 75.4%.

In the case of `O=C(c1cc(S(=O)(=O)N2CCOCC2)ccc1F)N1CCCc2ccccc21`, the viability worked out at 90.9%.

As to `CC(C)Oc1ccc(N2CC(C(=O)Nc3ccccc3F)CC2=O)cc1` (stereo unspecified), the viability came to 97.6%.

On to `COCCn1c(C23CC4CC(CC(C4)C2)C3)n[nH]c1=S`, for which the viability was 77.2%.

Consider `COc1cccc(C2=Nn3c(nnc3-c3ccccc3O)SC2)c1`, for which the viability came to 67.2%.

In the case of `COc1cc(OC)c(OC)cc1CN(C)CCc1ccccn1`, the viability amounted to 86.9%.

With `CC(=O)c1c(C)nn(CC(O)COc2ccc3c(c2)CCC3)c1C` (stereo unspecified), the viability is 87.4%.

For `Cc1cccn2cc(-c3ccccc3)nc12`, the viability is 91.5%.

A short description of the next experiment: yeast transport mutant growth inhibition pilot in 384-well plates, post-Golgi transport modulator project (AID 636). As to conditions: absorbance 615 nm, about 18 h, stronger effect = higher value.
What is called inhibition is the change of the read-out against control, counted positive when it falls. In the case of `CC1(C)Cc2cccc(OCC(=O)O)c2O1`, the inhibition was -4.53% (inactive).

Take `CCn1cc(C(=O)O)c(=O)c2cc(F)c(N3CCN(C(=O)Nc4ccccc4)CC3)cc21`: the inhibition was -3.87% (inactive).

As to `[O-][n+]1c2ccc3nonc3c2nn1-c1ccccc1Cl`, the inhibition is -0.4% (inactive).

Consider `Cc1oc(-c2ccccc2Cl)nc1CSCC(=O)N1CCCC1`, for which the inhibition was -0.93% (inactive).

Turning to `CC(NC(=O)Cc1cccs1)c1ccc2c(c1)OCO2` (stereo unspecified), the inhibition was -4.67% (inactive).

Turning to `O=C(NCc1ccco1)c1csc(Nc2ccccc2Cl)n1`, the inhibition was -8.24% (inactive).

For the compound `O=C(Nc1ccc2c(c1)OCO2)C1CCCN1C(=O)Nc1ccccc1F` (stereo unspecified), the inhibition was -2.89% (inactive).

In the case of `COCCNC(=O)CC(NS(=O)(=O)c1ccc(NC(C)=O)cc1)C(C)C` (stereo unspecified), the inhibition was -4.74% (inactive).

Take `Cc1ccc(S(=O)(=O)NCCN2CCOCC2)cc1C`: the inhibition was -0.52% (inactive).

On to `Cc1n[nH]c(C)c1S(=O)(=O)N1CCN(c2ccccn2)CC1`, for which the inhibition was -0.26% (inactive).

With `COCCNC(=O)CN(C)S(=O)(=O)c1ccc2c(c1)OCCO2`, the inhibition was -4.8% (inactive).

As for `Cc1cc(C(F)F)n2nc(C(=O)Nc3ccc(S(=O)(=O)N4CCCCCC4)cc3)nc2n1`, the inhibition was -3.87% (inactive).

Turning to `O=C(O)C1C2C=CC(O2)C1C(=O)NCc1ccc(Cl)cc1` (stereo unspecified), the inhibition is -5.87% (inactive).

Turning to `Cc1ccc(NC2c3ncccc3C(=O)N2C2CCCCC2)cc1C` (stereo unspecified), the inhibition was -3.78% (inactive).

Turning to `C=CCOc1ccc(C2C(C(=O)c3ccco3)=C(O)C(=O)N2Cc2cccnc2)cc1` (stereo unspecified), the inhibition is -1.71% (inactive).

As to `COCCNC(=O)C(c1ccncc1)N(C(=O)Cn1nnc2ccccc21)c1ccc(OC)cc1` (stereo unspecified), the inhibition was -7.03% (inactive).

For `CCOc1ccc(NC(=O)CSc2nnc(Cc3cccn3C)n2-c2ccc(OC)cc2)cc1`, the inhibition is -1.49% (inactive).

For `CCOC(=O)N1CCC(O)(c2cc(C)c(C)cc2C)CC1`, the inhibition is -4.19% (inactive).

With `Clc1cccc(Nc2c3c(nc4ncnn24)CCC3)c1`, the inhibition is 1.82% (inactive).

On to `O=c1cc(-c2ccc(Cl)cc2)[nH][nH]1`, for which the inhibition is -7.84% (inactive).

For the compound `Cc1nc(N)c(C#N)c(-c2cccnc2)c1C`, the inhibition is -2.4% (inactive).

On to `CCOC(=O)c1c(NC(=O)OC)sc(C(=O)N(C)C)c1C`, for which the inhibition was -6.89% (inactive).

As for `O=C(NCCO)c1scc2c1OCCO2`, the inhibition was -5.73% (inactive).

On to `c1ccc2c(c1)Cn1c-2nc2ccccc21`, for which the inhibition is -6.35% (inactive).

Consider `CCOC(=O)C1=C(C)Nc2ncnn2C1c1ccccc1F` (stereo unspecified), for which the inhibition is -0.92% (inactive).

Regarding `Cc1nc2ccc(NC(=O)N3CCOCC3)cc2s1`, the inhibition was -4.34% (inactive).

For the compound `Nc1nnnn1/N=C/c1ccccc1OCc1ccccc1`, the inhibition is -4.13% (inactive).

In the case of `COc1cccc(-c2noc(-c3cccs3)n2)c1`, the inhibition was 2.08% (inactive).

For the compound `CC1CCN(S(=O)(=O)c2ccc(S(=O)(=O)NCC(=O)C(C)(C)C)cc2)CC1`, the inhibition is -6.97% (inactive).

Take `OCCN1CCN(CC(O)COc2ccc3ccccc3c2)CC1` (stereo unspecified): the inhibition is -4.8% (inactive).

Regarding `O=C(NCc1cccnc1)c1ccccc1Br`, the inhibition was -5.87% (inactive).

On to `C=CCNC(=O)c1cccc(Br)c1`, for which the inhibition is 9.59% (inactive).

For the compound `CC(c1nnc(SCC(=O)Nc2sccc2C#N)n1-c1ccc(Cl)cc1)N(C)C` (stereo unspecified), the inhibition is -3.68% (inactive).

As to `O=C(c1cc(S(=O)(=O)N2CCOCC2)ccc1F)N1CCCc2ccccc21`, the inhibition is 0.64% (inactive).

For the compound `CC(C)Oc1ccc(N2CC(C(=O)Nc3ccccc3F)CC2=O)cc1` (stereo unspecified), the inhibition was -1.17% (inactive).

Take `COCCn1c(C23CC4CC(CC(C4)C2)C3)n[nH]c1=S`: the inhibition is -2.34% (inactive).

For the compound `COc1cccc(C2=Nn3c(nnc3-c3ccccc3O)SC2)c1`, the inhibition is -3.16% (inactive).

Turning to `COc1cc(OC)c(OC)cc1CN(C)CCc1ccccn1`, the inhibition is -1.79% (inactive).

As for `CC(=O)c1c(C)nn(CC(O)COc2ccc3c(c2)CCC3)c1C` (stereo unspecified), the inhibition is 1.33% (inactive).

In the case of `Cc1cccn2cc(-c3ccccc3)nc12`, the inhibition is -1.45% (inactive).
